Results reported in PubChem BioAssay (EPA / NIEHS).
Active and inactive are the calls of the source. Rule for the calls: active = hit-call score of the fitted dose curve at least 0.9, where 1 is the maximum; inactive = score below 0.9.

Target: Signal transducer and activator of transcription 3 (Homo sapiens) (UniProt P40763)
Test: ATG_STAT3_CIS: Attagene CIS-FACTORIAL HepG2 Assay for human Signal Transducer and Activator of Transcription 3 (STAT3) (AID 2282963)
Conditions: HepG2, Attagene cis-factorial STAT3 reporter transcription; actives raise or lower the signal
Description: ATG_CIS is a cell-based, multiplexed-readout assay that uses HepG2, a human liver cell line, with measurements taken at 24 hours after chemical dosing in a 24-well plate.ATG_STAT3_CIS is one of 52 assay component(s) measured or calculated from the ATG_CIS assay. It is designed to make measurements of mRNA induction, a form of inducible reporter, as detected with fluorescence intensity signals by Reverse transcription polymerase chain reaction (RT-PCR) and Capillary electrophoresis technology.Data from the assay component ATG_STAT3_CIS was analyzed into 1 assay endpoint. This assay endpoint, ATG_STAT3_CIS, was analyzed with bidirectional fitting relative to DMSO as the negative control and baseline of activity. Using a type of inducible reporter, measures of mRNA for gain or loss-of-signal activity can be used to understand the reporter gene at the transcription factor-level as they relate to the gene STAT3. Furthermore, this assay endpoint can be referred to as a primary readout, because this assay has produced multiple assay endpoints where this one serves a reporter gene function. To generalize the intended target to other relatable targets, this assay endpoint is annotated to the dna binding intended target family, where the subfamily is stat protein.
Human liver HepG2 cells are transiently transfected with multiple reporter transcription units (MRTUs) in 6-well plates using FuGene 6 reagent (Roche; 3 ml FuGene/1 mg DNA). The MRTU constructs are regulated by a cis-regulating element (promoter). […] A major difference between the CIS and TRANS system is that in CIS activities of endogenous TFs are measured, whereas the TRANS assay evaluates changes in activities of exogenous, chimeric NR-Gal4 proteins. […] At the end of 24 hour incubation, total RNA was isolated using TriZol reagent (Invitrogen). The isolated RNA is then reverse-transcribed using oligo(dT) primer and Mo-MLV reverse transcriptase (Invitrogen) with DNAse I (Ambion) treatment for 30 min. The one-tenth of the produced cDNA was amplified by PCR using Taq DNA polymerase (Invitrogen) and two reporter sequence-specific primers. The PCR products were fluorescently labeled by primer extension with 6-arboxyfluorescein (6-FAM) 5'-labeled reporter sequence-specific primer (2 min at 95 C, 20 s at 68 C and 10 min at 72 C) and these products were digested with 5U of HpaI (New England Biolabs) for 2h at 37 C. The fragments were purified using Qiaquick PCR columns (Qiagen), analyzed on an ABI 3130xL genetic analyzer (Applied Biosystems) with peak positions identified by using a set of X-rhodamine (ROX)-labeled MapMarker1000 molecular weight standards (BioVentures). The raw capillary electrophoresis data was processed using Attagraph software (Attagene).

Chain of Signal transducer and activator of transcription 3 (Homo sapiens) (P40763 whole entry, looked up): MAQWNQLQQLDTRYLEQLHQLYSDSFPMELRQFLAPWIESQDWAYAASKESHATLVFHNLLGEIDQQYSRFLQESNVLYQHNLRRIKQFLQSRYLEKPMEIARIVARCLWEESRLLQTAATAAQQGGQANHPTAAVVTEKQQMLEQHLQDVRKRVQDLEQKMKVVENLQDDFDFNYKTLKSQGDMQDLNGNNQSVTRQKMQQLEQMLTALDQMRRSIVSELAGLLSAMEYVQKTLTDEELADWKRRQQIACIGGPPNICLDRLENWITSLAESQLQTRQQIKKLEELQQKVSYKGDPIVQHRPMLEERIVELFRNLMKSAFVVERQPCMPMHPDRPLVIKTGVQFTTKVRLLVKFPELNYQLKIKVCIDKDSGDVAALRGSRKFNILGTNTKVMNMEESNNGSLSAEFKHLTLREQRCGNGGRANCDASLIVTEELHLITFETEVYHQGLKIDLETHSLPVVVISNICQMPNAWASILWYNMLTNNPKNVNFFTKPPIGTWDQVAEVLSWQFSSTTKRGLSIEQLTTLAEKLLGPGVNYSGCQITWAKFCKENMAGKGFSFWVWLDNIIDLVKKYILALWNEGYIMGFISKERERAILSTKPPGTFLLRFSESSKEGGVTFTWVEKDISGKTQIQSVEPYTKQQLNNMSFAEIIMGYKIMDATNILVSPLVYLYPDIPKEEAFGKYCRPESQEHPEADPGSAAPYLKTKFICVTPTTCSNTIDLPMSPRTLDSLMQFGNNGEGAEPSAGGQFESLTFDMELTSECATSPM

Question: How did the outcome turn out when `O=C(O)c1ccccc1C(c1ccc(O)cc1)c1ccc(O)cc1` was run?
Answer: The outcome was “inactive”.

Question: With `O=C(/C=C/c1ccc(O)cc1)CC(=O)/C=C/c1ccc(O)cc1` as the compound, how does the outcome read?
Answer: The outcome was “inactive”.

Question: With `OC1CCCCC1` as the compound, how does the outcome read?
Answer: The outcome was “inactive”.

Question: For `CCCCC[C@H](O)CC(=O)CCc1ccc(O)c(OC)c1`, which outcome is on record?
Answer: The outcome was “inactive”.

Question: `CC(C)(C)CC(C)(C)c1ccc(O)c(-n2nc3ccccc3n2)c1` was tested. Which outcome did it give?
Answer: The outcome was “inactive”.

Question: How did the outcome turn out when `CCc1ccc(CCOc2ccc(CC3SC(=O)NC3=O)cc2)nc1` (stereo not given) was run?
Answer: Its outcome is “inactive”.

Question: How did the outcome turn out when `CCOC(=O)CC(O)(CC(=O)OCC)C(=O)OCC` was run?
Answer: The outcome was “inactive”.

Question: For `CCN(CC)CCNc1ccc(CNC=O)c2sc3ccc(OC)cc3c(=O)c12`, which outcome is on record?
Answer: Its outcome is “inactive”.

Question: How did the outcome turn out when `CCCCCCCCOC(=O)CCCCCCCCC(=O)OCCCCCCCC` was run?
Answer: The outcome was “inactive”.

Question: `CCC(=C(c1ccc(O)cc1)c1ccc(OCCN(C)C)cc1)c1ccccc1` was tested. Which outcome did it give?
Answer: The outcome was “inactive”.

Question: With `CC[C@H](c1ccc(O)cc1)[C@@H](CC)c1ccc(O)cc1` as the compound, how does the outcome read?
Answer: Its outcome is “inactive”.

Question: `c1ccc2c(c1)ccc1ccccc12` was tested. Which outcome did it give?
Answer: Its outcome is “inactive”.

Question: With `O=c1c(-c2ccc(O)cc2)coc2cc(O)ccc12` as the compound, how does the outcome read?
Answer: Its outcome is “inactive”.

Question: Which outcome does the source give for `c1ccc2c(c1)Cc1ccccc1-2` here?
Answer: Its outcome is “inactive”.

Question: For `NC(=O)N1C(=O)C(C(=O)c2cc(Cl)cs2)c2cc(F)c(Cl)cc21` (stereo not given), which outcome is on record?
Answer: The outcome was “inactive”.

Question: Which outcome does the source give for `CC(=O)NC1(c2cccc(F)c2)CCN(CC[C@@]2(c3ccc(Cl)c(Cl)c3)CN(c3ccccc3)C(=O)CO2)CC1` here?
Answer: Its outcome is “inactive”.

Question: Which outcome does the source give for `O=C(O)Cc1cc(I)c(Oc2cc(I)c(O)c(I)c2)c(I)c1` here?
Answer: The outcome was “inactive”.

Question: With `FC(F)(I)C(F)(F)C(F)(F)C(F)(F)C(F)(F)C(F)(F)I` as the compound, how does the outcome read?
Answer: The outcome was “inactive”.

Question: How did the outcome turn out when `CCC(C)(C)C1CCC(O)CC1` (stereo not given) was run?
Answer: Its outcome is “inactive”.

Question: For `CC(C)(C)c1ccc(O)c(C(C)(C)C)c1`, which outcome is on record?
Answer: The outcome was “inactive”.

Question: `CC1=C(/C=C/C(C)=C/C=C/C(C)=C/C(=O)O)C(C)(C)CCC1` was tested. Which outcome did it give?
Answer: The outcome was “inactive”.

Question: `CCCCCCCC(=O)O` was tested. Which outcome did it give?
Answer: Its outcome is “inactive”.

Question: `CCCCCCCCCCCCCCCS(=O)(=O)Oc1ccccc1` was tested. Which outcome did it give?
Answer: Its outcome is “inactive”.

Question: `CCCOC(=O)c1ccc(O)cc1` was tested. Which outcome did it give?
Answer: Its outcome is “inactive”.

Question: `C[C@@H]1C[C@H]2[C@@H]3CCC4=CC(=O)C=C[C@]4(C)[C@@]3(F)[C@@H](O)C[C@]2(C)[C@@]1(O)C(=O)COP(=O)(O)O` was tested. Which outcome did it give?
Answer: Its outcome is “inactive”.

Question: `CCc1nn(C2CCCCC2)c2cc(C3(C#N)CCC(C(=O)O)CC3)ccc12` (stereo not given) was tested. Which outcome did it give?
Answer: The outcome was “inactive”.

Question: For `Cc1cc(CCN2CCN(c3nsc4ccccc34)CC2)cc2c1NC(=O)CC2(C)C`, which outcome is on record?
Answer: Its outcome is “inactive”.

Question: Which outcome does the source give for `COCC(C)OCC(C)O` (stereo not given) here?
Answer: Its outcome is “inactive”.

Question: How did the outcome turn out when `OC1CCC(C2CCCCC2)CC1` (stereo not given) was run?
Answer: The outcome was “inactive”.

Question: Which outcome does the source give for `CC(C)(C)c1cc(C(C)(C)C)c(O)c(C(C)(C)C)c1` here?
Answer: Its outcome is “inactive”.

Question: Which outcome does the source give for `CCCOc1sc(C(=O)N2CCC(c3cc(CN)ccc3F)CC2)c(C)c1Br` here?
Answer: The outcome was “inactive”.

Question: For `Oc1cc2ccccc2c2ccccc12`, which outcome is on record?
Answer: The outcome was “inactive”.

Question: How did the outcome turn out when `Oc1cccc(O)c1` was run?
Answer: The outcome was “inactive”.

Question: Which outcome does the source give for `O=C(OCCOCCOC(=O)c1ccccc1)c1ccccc1` here?
Answer: The outcome was “inactive”.

Question: Which outcome does the source give for `OCCC(F)(F)C(F)(F)C(F)(F)C(F)(F)C(F)(F)C(F)(F)F` here?
Answer: The outcome was “inactive”.

Question: For `CCCCCCCCCCCCc1ccccc1S(=O)(=O)O`, which outcome is on record?
Answer: The outcome was “inactive”.

Question: `CN(C)C=O` was tested. Which outcome did it give?
Answer: Its outcome is “inactive”.

Question: Which outcome does the source give for `Cc1cc(C)c(O)c(C)c1` here?
Answer: The outcome was “inactive”.

Question: How did the outcome turn out when `NC(=O)N(O)[C@@H]1C=C[C@H](Oc2cccc(Oc3ccc(F)cc3)c2)C1` was run?
Answer: Its outcome is “inactive”.

Question: How did the outcome turn out when `Cc1ccc(S(=O)(=O)O)c(C)c1` was run?
Answer: The outcome was “inactive”.
